Data taken from PubChem BioAssay (EPA / NIEHS).
Activity calls are given as the source filed them. The calls were made as follows: active = hit-call score of the fitted dose curve at least 0.9, where 1 is the maximum; inactive = score below 0.9.

What was measured:
[1] = APR_HepG2_CellCycleArrest_24hr: Apredica 24-hour HepG2 Assay for Cell Cycle Arrest (AID 2282905); conditions: imaging, actives raise or lower the signal;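 also: cell cycle arrest scored as ratio of 2N to 4N nuclear DNA content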
Procedure, shortened: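 Compounds at 0.39–200 uM (0.5% DMSO) for 24 h, then fixed and Hoechst 33342 stained. Cell-cycle analysis of nuclear DNA content by high-content imaging, fitted bidirectionally versus DMSO.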

[2] = APR_HepG2_NuclearSize_24hr: Apredica 24-hour HepG2 Assay for Nuclear Size (AID 2282907); conditions: high-content imaging, actives raise or lower the signal
Procedure, shortened: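 HepG2 cells exposed 24 h to compounds at 0.39–200 uM (0.5% DMSO), fixed, Hoechst 33342 stained and imaged at 20x; nuclear diameter measured by automated image analysis, fitted bidirectionally against DMSO controls.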

[3] = APR_HepG2_CellLoss_24hr: Apredica 24-hour HepG2 Assay for Cell Loss (AID 2282908); conditions: high-content imaging;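 as to AC50: fit in both directions so a hit may be cell loss or gain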
Procedure, shortened: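 HepG2 cells exposed 24 hr to 0.39–200 uM compound in duplicate at 0.5% v/v final DMSO. Cells fixed in 3.7% formaldehyde and Hoechst 33342-stained. Cell number came from nuclear imaging at 20x. Bidirectional fit versus DMSO.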

[4] = APR_HepG2_MicrotubuleCSK_24hr: Apredica 24-hour HepG2 Assay for Microtubule CSK Stabilty (AID 2282909); conditions: HepG2 microtubule cytoskeleton imaging, actives raise or lower the signal
Procedure, shortened: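 HepG2 cells were treated 24 hr with compound at 0.39–200 uM in duplicate (0.5% DMSO final), then fixed and permeabilized. Alpha-tubulin immunofluorescence was imaged by high-content microscopy, with bidirectional fitting against DMSO and taxol as positive control.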

[5] = APR_HepG2_MitoticArrest_24hr: Apredica 24-hour HepG2 Assay for Mitotic Arrest (AID 2282910); conditions: high-content imaging, actives raise or lower the signal
Procedure, shortened: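 HepG2 human liver cells were exposed to compounds at 0.39–200 uM (10 concentrations, duplicate) in 0.5% v/v DMSO for 24 hr, then fixed and immunostained for phospho-histone H3 with Hoechst 33342. Mitotic arrest came from HCS fluorescent imaging, fitted bidirectionally against DMSO.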

[6] = APR_HepG2_MitoMembPot_24hr: Apredica 24-hour HepG2 Assay for Mitochondrial Membrane Potential (AID 2282911); conditions: imaging, actives raise or lower the signal
Procedure, shortened: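 HepG2 cells exposed 24 h to 0.39–200 uM compounds in duplicate, 0.5% v/v DMSO final. MitoTracker Red CMXRos 250 nM loaded 30 min before formaldehyde fixation; high-content imaging at 20x, bidirectional fit versus DMSO.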

[7] = APR_HepG2_MitoMass_24hr: Apredica 24-hour HepG2 Assay for Mitochondrial Mass (AID 2282912); conditions: high-content imaging, actives raise or lower the signal
Procedure, shortened: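 HepG2 cells exposed 24 hr to 0.39–200 uM compound, 0.5% v/v DMSO, in duplicate. Stained before fixation with 250 nM MitoTracker Red CMXRos for 30 min, then imaged at 20x with Hoechst nuclei. Fitted in both directions against DMSO.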

[8] = APR_HepG2_p53Act_24hr: Apredica 24-hour HepG2 Assay for p53 Activation (AID 2282913); conditions: high-content imaging, actives raise or lower the signal;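 also: p53 protein immunofluorescence averaged per cell in HepG2 with Hoechst nuclei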
Procedure, shortened: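 HepG2 cells exposed 24 h to compounds at 0.39–200 uM in duplicate, 0.5% v/v DMSO final; fixed, permeabilized, stained with anti-p53 antibody and Hoechst 33342; fluorescence imaging; bidirectional curve fit versus DMSO.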

[9] = APR_HepG2_CellCycleArrest_72hr: Apredica 72-hour HepG2 Assay for Cell Cycle Arrest (AID 2282914); conditions: high-content imaging, actives raise or lower the signal
Procedure, shortened: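 HepG2 cells exposed 72 h in duplicate to 0.39–200 uM compound, 0.5% DMSO final. Formaldehyde-fixed, Hoechst 33342-stained nuclei imaged at 20x, six fields per well; DNA content per valid cell quantified by cell-cycle image analysis, bidirectional fit versus DMSO.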

[10] = APR_HepG2_CellLoss_72hr: Apredica 72-hour HepG2 Assay for Cell Loss (AID 2282915); conditions: high-content imaging
Procedure, shortened: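 HepG2 cells were exposed for 72 hr to compounds at 0.39–200 uM (ten concentrations, duplicate) in 0.5% v/v final DMSO. Nuclei were stained with Hoechst 33342 after 3.7% formaldehyde fixation, imaged at 20x, and counted; fits bidirectional versus DMSO.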

[11] = APR_HepG2_P-H2AX_72hr: Apredica 72-hour HepG2 Assay for H2AX Phosphorylation (AID 2282916); conditions: imaging, actives raise or lower the signal;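 also: phospho-histone H2A.x immunostain intensity per cell marking DNA damage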
Procedure, shortened: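 HepG2 cells treated 72 h at 0.39–200 uM, 0.5% DMSO final, duplicates. Formaldehyde-fixed, Triton-permeabilised, immunostained for phospho-H2A.x with Hoechst; fluorescence imaged at 20x, bidirectional fit versus DMSO.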

[12] = APR_HepG2_MitoMembPot_72hr: Apredica 72-hour HepG2 Assay for Mitochondrial Membrane Potential (AID 2282917); conditions: imaging, actives raise or lower the signal
Procedure, shortened: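 HepG2 cells exposed 72 h to compounds at 0.39–200 uM (0.5% v/v DMSO, duplicates); MitoTracker Red CMXRos 250 nM loaded 30 min before 3.7% formaldehyde fixation, imaged by HCS fluorescence. Bidirectional fit versus DMSO.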

[13] = APR_HepG2_MitoticArrest_72hr: Apredica 72-hour HepG2 Assay for Mitotic Arrest (AID 2282918); conditions: high-content imaging, actives raise or lower the signal
Procedure, shortened: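 HepG2 cells treated 72 h at 0.39–200 uM, 0.5% DMSO final; formaldehyde-fixed, stained with Hoechst 33342 and phospho-histone H3 antibody, imaged by high-content fluorescence; bidirectional fit versus DMSO.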

[14] = APR_HepG2_MicrotubuleCSK_72hr: Apredica 72-hour HepG2 Assay for Microtubule CSK Stabilty (AID 2282919); conditions: HepG2 microtubule cytoskeleton, high-content imaging, actives raise or lower the signal
Procedure, shortened: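 HepG2 human liver cells were dosed for 72 h at ten concentrations from 0.39 to 200 uM in duplicate (0.5% v/v DMSO final). Fixed, permeabilized cells were immunostained for alpha-tubulin (Cy5) with a Hoechst counterstain and imaged at 20x.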

[15] = APR_HepG2_P-H2AX_24hr: Apredica 24-hour HepG2 Assay for H2AX Phosphorylation (AID 2282920); conditions: high-content imaging, actives raise or lower the signal
Procedure, shortened: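 HepG2 cells dosed 24 h at 0.39–200 uM (10 points, duplicate, 0.5% DMSO final). Formaldehyde-fixed and permeabilized, then immunostained for phospho-H2A.x with Hoechst. Fluorescence quantified by high-content imaging, fitted bidirectionally versus DMSO.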

[16] = APR_HepG2_StressKinase_24hr: Apredica 24-hour HepG2 Assay for Stress Kinase (AID 2282922); conditions: HepG2 stress kinase (phospho-c-Jun) imaging, actives raise or lower the signal
Procedure, shortened: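 HepG2 cells exposed 24 hr to compound at 0.39–200 uM (10 concentrations, duplicate), 0.5% v/v DMSO final. Fixed in 3.7% formaldehyde, permeabilized with Triton X-100, immunolabeled for phospho-c-Jun with Hoechst 33342; HCS fluorescence imaging, bidirectional fit versus DMSO.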

[17] = APR_HepG2_p53Act_72hr: Apredica 72-hour HepG2 Assay for p53 Activation (AID 2282923); conditions: high-content imaging, actives raise or lower the signal;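 also: average cellular p53 protein immunofluorescence intensity in HepG2 cells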
Procedure, shortened: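 HepG2 cells exposed 72 h to 0.39–200 uM in 0.5% DMSO, duplicates. Fixed, permeabilized cells immunostained for p53 (Cy5) with Hoechst; imaged at 20x, fluorescence analyzed bidirectionally against DMSO.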

[18] = APR_HepG2_MitoMass_72hr: Apredica 72-hour HepG2 Assay for Mitochondrial Mass (AID 2282924); conditions: high-content imaging, actives raise or lower the signal;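 also: MitoTracker Red CMXRos stain intensity per cell imaged as mitochondrial mass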
Procedure, shortened: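 HepG2 cells were exposed for 72 hr to compounds at 0.39–200 uM (ten concentrations, duplicate, 0.5% v/v DMSO final). Live cells were stained with 250 nM MitoTracker Red CMXRos for 30 min, then fixed in 3.7% formaldehyde and imaged by HCS fluorescence.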

[19] = APR_HepG2_NuclearSize_72hr: Apredica 72-hour HepG2 Assay for Nuclear Size (AID 2282925); conditions: high-content imaging, actives raise or lower the signal
Procedure, shortened: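 HepG2 cells were exposed to compounds at ten concentrations from 0.39 to 200 uM (duplicate, 0.5% DMSO final) for 72 hr. After fixation in 3.7% formaldehyde, nuclei were stained with Hoechst 33342 (2 ug/mL) and imaged at 20x.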

[20] = APR_HepG2_StressKinase_72hr: Apredica 72-hour HepG2 Assay for Stress Kinase (AID 2282921); conditions: HepG2 stress kinase (phospho-c-Jun) imaging, actives raise or lower the signal
Procedure, shortened: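 HepG2 cells treated 72 hr with 0.39–200 uM compound, 0.5% v/v DMSO, duplicate wells. After formaldehyde fixation and Triton permeabilization, stained with anti-phospho-c-Jun (1:500) and Cy3 secondary, imaged at 20x. Fitted in both directions against DMSO.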

Measured: AC50

CCCCC(CC)COC(=O)CCCCCCCCC(=O)OCC(CC)CCCC (stereo not given)
active: [3] 117 µM | [4] 128 µM | [5] 68.5 µM | [8] 108 µM | [9] 170 µM | [10] 100 µM | [11] 68.2 µM | [12] 83.4 µM | [13] 111 µM | [14] 87.6 µM | [15] 116 µM | [18] 36.5 µM
inactive: [1] | [2] | [6] | [7] | [16] | [17] | [19]

CCN(C(=O)c1cc(C)cc(OC[C@H](C)Nc2ccncc2)c1)C(C)C
inactive: all assays above

CC1(C)C(=O)N(Br)C(=O)N1Br
inactive: all assays above

Nc1cccc(N)c1
active: [15] 48.3 µM
not listed: [18] | [20]
inactive: all other assays above

CCCCCCCCCCCCCCCO
active: [1] 107 µM | [9] 110 µM | [10] 93.8 µM | [13] 95.6 µM
not listed: [12] | [18]
inactive: all other assays above

COc1ccc(-n2nc(C(F)F)cc2-c2ccc(S(C)=O)cc2)cc1 (stereo not given)
active: [1] 49.5 µM | [6] 5.03 µM | [10] 72.8 µM
not listed: [12] | [18]
inactive: all other assays above

Cn1c(=O)cc(Oc2ccc(F)cc2F)c2cnc(NCC(C)(C)O)nc21
active: [9] 112 µM
not listed: [12] | [20]
inactive: all other assays above

CC(=O)c1ccc2c(c1)[C@H](NC(=O)c1ccc(F)cc1)[C@@H](O)C(C)(C)O2
not listed: [12] | [18] | [20]
inactive: all other assays above

O=c1n(CC2CO2)c(=O)n(CC2CO2)c(=O)n1CC1CO1 (stereo not given)
inactive: [2] | [6] | [14] | [19]
active: [1] 0.225 µM | [3] 1.8 µM | [4] 24.4 µM | [5] 27.8 µM | [7] 50 µM | [8] 11.3 µM | [9] 0.224 µM | [10] 10.7 µM | [11] 15.2 µM | [13] 15.8 µM | [15] 17.8 µM | [16] 31.6 µM | [17] 5.06 µM

CC(C)=CCCC(C)CCO (stereo not given)
active: [9] 0.0388 µM | [10] 0.0391 µM | [13] 0.0229 µM | [18] 0.0391 µM
inactive: all other assays above

On1ccccc1=S
active: [8] 19.6 µM | [9] 8.36 µM | [10] 5.34 µM | [13] 21.5 µM | [20] 5.96 µM | [17] 8.59 µM | [19] 3.98 µM
not listed: [12]
inactive: all other assays above

CNCc1ccc(NC(=O)c2c[nH]c3c2C(=O)CCC3)cc1
active: [10] 73.7 µM
not listed: [12]
inactive: all other assays above

CCOC(=O)COc1ccc2c(c1)CC(NCC(O)c1cccc(Cl)c1)CC2 (stereo not given)
active: [3] 84.4 µM | [5] 28.7 µM | [7] 41.5 µM | [8] 30.6 µM | [10] 71.4 µM | [13] 23.1 µM | [15] 23.2 µM
not listed: [12] | [18] | [20]
inactive: all other assays above
